Hits are enriched below; roughly 6.8% of the tested compounds scored in any of these assays.
T cruzi growth-1 = T. cruzi intracellular proliferation inhibitors, primary screen, cell-based, beta-gal Tulahuen parasites, NIH3T3 host, luminescence. hit rate 5.9% among 77,000. T. cruzi beta-gal in NIH3T3, GalScreen luminescence, 90 h. inhibition, % at 8.34 µM;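 active = mean inhibition above about 93%, with at least 55% of replicates each passing it, limit read from the data, passing the limit was not always enough; inconclusive = only one of those two conditions holds; inactive = neither condition holds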
Pf Dd2 inh = P. falciparum Dd2 growth inhibitors, primary screen, SYBR Green fluorescence, single dose replicates | activity change, % at 10 µM | AID 1159554, 2015 | hit rate 2.3% among 94,000 | 72 h; active compounds read low; in the data active = activity change below about -80%; inconclusive = no clear call, values can overlap the other calls
C diff HTS = C. difficile growth inhibitors, primary screen, HTS. Clostridium difficile clinical isolate growth, OD600, 24 h; active compounds read low. growth activity, negative = inhibition, % at 16 µg/mL (by protocol). hit rate 0.25% among 86,000. AID 1259249, 2017;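 active = mean growth activity at or below -80% and every replicate also at or below -80%; inconclusive = mean at or below -80% but some replicate above -80%; inactive = mean growth activity above -80%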
T cruzi growth-2 = T. cruzi intracellular proliferation inhibitors, confirmation, cell-based, NIH3T3 host, beta-gal parasite, luminescence, cherry-pick. shares compounds with T cruzi growth-1. T. cruzi beta-gal in NIH3T3, GalScreen luminescence, 90 h. inhibition, % at 8.35 µM. hit rate 72% among 5,600. AID 651739, 2012;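 active = mean replicate inhibition above about 95% and at least 55% of replicates individually reaching it, limit read from the data; inconclusive = only one of the two criteria is met; inactive = neither criterion is met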
T cruzi growth-3 = inhibitors of intracellular T. cruzi replication, confirmation, NIH3T3 host cells, beta-gal parasites, cherry-pick, set 2. shares compounds with T cruzi growth-1. T. cruzi beta-gal in NIH3T3, GalScreen luminescence, 90 h. inhibition, % at 2.09 µM. hit rate 21% among 5,600;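 active = mean inhibition above about 95%, with at least 55% of replicates also reaching it, limit read from the data; inconclusive = meets just one of the two conditions; inactive = meets neither condition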
3T3 cytotox = cytotoxicity in mouse NIH/3T3 fibroblasts, confirmation, cytotoxicity control for T. cruzi proliferation inhibitor project, cell-based, cherry-pick, single point. AID 651742, 2012. NIH/3T3 viability, CellTiter-Glo ATP luminescence, 90 h. hit rate 14% among 5,600. shares compounds with T cruzi growth-1. cytotoxicity (signal decrease), % at 8.35 µM;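 active = mean signal decrease across replicates above about 35% based on untreated-well scatter, with enough replicates individually passing, limit read from the data; inconclusive = no rule stated though some were filed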
NIH3T3 tox 2 = NIH/3T3 fibroblast cytotoxicity, confirmation, cytotoxicity control, cell-based, cherry-pick, single point, set 2. shares compounds with T cruzi growth-1. NIH/3T3 viability, CellTiter-Glo ATP luminescence, 90 h. inhibition, % at 24.9 µM. hit rate 56% among 5,600. AID 651744, 2012;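 active = mean loss of cell viability signal at or above a set limit, and enough replicates individually reaching it; inconclusive = meets only the mean limit or only the replicate share; inactive = meets neither condition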
Numbers stand for hits; – = inactive; ? = inconclusive; · = no result shown.

SMILES	T cruzi growth-1	Pf Dd2 inh	C diff HTS	T cruzi growth-2	T cruzi growth-3	3T3 cytotox	NIH3T3 tox 2
CCCC#Cc1cnc2c(c1)C(=O)N([C@@H](C)CO)C[C@@H](C)[C@@H](CN(C)Cc1ccc(F)cc1)O2	–	–	–	·	·	·	·
COc1ccccc1-c1cnc2c(c1)C(=O)N([C@H](C)CO)C[C@@H](C)[C@H](CN(C)Cc1ccc(C(=O)O)cc1)O2	–	–	–	·	·	·	·
COc1ccccc1NC(=O)N1CCCCN2[C@H](C1)[C@H](c1ccc(C#CC3CCCC3)cc1)[C@@H]2CO	–	–	–	·	·	·	·
Cc1noc(C)c1NC(=O)N(C)C[C@H]1Oc2ccc(NC(=O)Nc3ccc(C(F)(F)F)cc3)cc2CC(=O)N([C@H](C)CO)C[C@@H]1C	–	–	–	·	·	·	·
C[C@H]1CN([C@@H](C)CO)C(=O)c2cccc(N(C)C)c2O[C@@H]1CN(C)Cc1ccc(C(F)(F)F)cc1	103	–	–	–	–	–	66
O=C(c1cccc(F)c1)N1CC(=O)N2[C@H](CO)[C@H](c3ccc(-c4cccnc4)cc3)[C@@H]2C1	·	–	–	·	·	·	·
O=C(Nc1ccc(-c2ccccc2)cc1)[C@H]1[C@H](CO)[C@H]2Cn3c(cccc3=O)[C@H]2N1CC1CCCC1	·	–	–	·	·	·	·
O=C(Nc1cc(F)ccc1F)N[C@H]1CC[C@@H](CCNC(=O)c2cnccn2)O[C@H]1CO	–	–	·	·	·	·	·
CCCNC(=O)C[C@H]1C[C@H]2c3cc(NC(=O)CN(C)C)ccc3O[C@H]2[C@@H](CO)O1	101.3	–	–	–	–	–	–
O=C(c1cccc(F)c1)N1CCCCN2[C@H](CO)[C@H](c3ccc(/C=C/c4ccccc4)cc3)[C@@H]2C1	114	–	–	100	110	–	99
O=C(C[C@H]1C=C[C@@H](NC(=O)C2CCC2)[C@@H](CO)O1)NC1CCC1	·	–	–	·	·	·	·
COc1ccc2c3c([nH]c2c1)[C@@H](CO)N(C(=O)c1cccnc1)CC31CN(Cc2cccnc2)C1	·	–	–	·	·	·	·
CN1c2ccc(-c3ccc(F)cc3)cc2[C@H]2[C@H](CCN2C(=O)Cc2cccnc2)[C@H]1CO	?	–	–	–	–	–	–
O=C(CCN1CCCCC1)N[C@@H]1CC[C@@H](CCNS(=O)(=O)c2ccc(Cl)cc2)O[C@H]1CO	–	–	–	·	·	·	·
C[C@@H]1CN([C@@H](C)CO)S(=O)(=O)c2ccc(Br)cc2O[C@H]1CN(C)Cc1ccncc1	101	–	–	102	99	–	–
CCC(=O)N1CC(=O)N2[C@H](CO)[C@@H](c3ccc(C#CCc4ccccc4)cc3)[C@@H]2C1	·	–	–	·	·	·	·
C[C@@H]1CN([C@@H](C)CO)C(=O)c2cccc(NC(=O)C3CCCCC3)c2O[C@H]1CN(C)Cc1ccc(Oc2ccccc2)cc1	–	–	·	·	·	·	·
C[C@H](CO)N1C[C@H](C)[C@H](CN(C)C(=O)Nc2ccccc2)Oc2ncc(-c3cccnc3)cc2C1=O	–	–	–	·	·	·	·
C[C@@H]1CN([C@H](C)CO)S(=O)(=O)c2ccc(C#CC(C)(C)O)cc2O[C@H]1CN(C)C(=O)C1CC1	104.6	–	·	–	–	–	42.4
C[C@@H]1CN([C@H](C)CO)C(=O)c2cc(NC(=O)Nc3ccccc3)ccc2O[C@@H](C)CCCCO[C@H]1CN(C)C(=O)C1CCCCC1	–	–	–	·	·	·	·
C[C@H]1CN([C@@H](C)CO)C(=O)c2cccc(NC(=O)C3CCOCC3)c2O[C@@H]1CN(C)Cc1ccncc1	–	–	–	·	·	·	·
CCCNC(=O)N1CCC2(CC1)CN(C(=O)CCC)[C@H](CO)c1[nH]c3cc(OC)ccc3c12	·	–	–	·	·	·	·
CC(C)CC#Cc1ccc2c(c1)O[C@H](CN(C)C(=O)C1CCCCC1)[C@@H](C)CN([C@@H](C)CO)S2(=O)=O	112	–	–	100	116	–	104
O=C(C[C@H]1C[C@@H]2c3cc(NC(=O)Nc4ccccc4)ccc3O[C@@H]2[C@@H](CO)O1)NCc1ccccn1	–	–	–	·	·	·	·
CC(C)CC#Cc1ccc2c(c1)O[C@@H](CN(C)C(=O)c1ccccc1)[C@@H](C)CN([C@@H](C)CO)S2(=O)=O	120	–	–	102	–	–	103
SMILES	T cruzi growth-1	Pf Dd2 inh	C diff HTS	T cruzi growth-2	T cruzi growth-3	3T3 cytotox	NIH3T3 tox 2
COc1ccc(CN(C)C[C@H]2Oc3ccc(NC(=O)CCCCCC(=O)Nc4ccccc4N)cc3CC(=O)N([C@H](C)CO)C[C@H]2C)cc1	–	–	–	·	·	·	·
C[C@H](CO)N1C[C@H](C)[C@@H](CN(C)Cc2ccc(C(=O)Nc3ccccc3N)cc2)Oc2c(NC(=O)c3nc4ccccc4s3)cccc2C1=O	106.5	-89.2	·	108.4	–	–	–
C[C@H](CO)N1C[C@H](C)[C@@H](CN(C)Cc2ccc3c(c2)OCO3)OCCCC[C@H](C)Oc2ccc(N(C)C)cc2C1=O	·	–	–	·	·	·	·
COc1ccc(S(=O)(=O)Nc2cccc3c2O[C@@H](CN(C)Cc2ccc(C(=O)O)cc2)[C@@H](C)CN([C@H](C)CO)C3=O)cc1	100.7	–	·	–	–	–	–
O=S(=O)(c1ccc(F)cc1)N1CCCCN2[C@H](CO)[C@H](c3ccc(-c4ccccc4F)cc3)[C@H]2C1	–	–	–	·	·	·	·
COc1ccc(-c2ccc([C@@H]3[C@H]4CN(C(=O)c5ccc(F)cc5)CCCCN4[C@H]3CO)cc2)cc1	–	–	–	·	·	·	·
Cc1ccc(S(=O)(=O)Nc2ccc3c(c2)C(=O)N([C@H](C)CO)C[C@H](C)[C@H](CN(C)S(=O)(=O)c2ccc(Cl)cc2)OCCCC[C@@H](C)O3)cc1	?	–	–	100.6	–	–	–
C[C@@H]1CCCCO[C@@H](CN(C)Cc2ccccc2)[C@H](C)CN([C@H](C)CO)C(=O)c2cc(NC(=O)CCC(F)(F)F)ccc2O1	–	–	–	·	·	·	·
COc1ccc(-c2ccc([C@@H]3[C@@H](CO)N4CCCCN(C(=O)c5ccc6c(c5)OCO6)C[C@@H]34)cc2)cc1	115	–	–	98	–	–	43
C[C@H]1CN([C@@H](C)CO)C(=O)c2cccc(NC(=O)c3cnccn3)c2O[C@H]1CN(C)Cc1ccc(C(=O)Nc2ccccc2N)cc1	·	–	–	·	·	·	·
CNC[C@H]1Oc2ncc(C#CCC(C)C)cc2C(=O)N([C@H](C)CO)C[C@H]1C	105.1	–	–	105.8	–	–	–
COc1ccc2c3c(n(C)c2c1)[C@H](CO)N(Cc1ccccc1F)CC31CN(C(C)=O)C1	·	–	–	·	·	·	·
